The text below walks through data of PubChem BioAssay (EPA / NIEHS).

The structures appear in SMILES notation. A structure can be active in one record and inactive in another. The source made the active and inactive calls. How the source made its calls: active means hit-call score of the fitted dose curve at least 0.9, where 1 is the maximum; inactive means score below 0.9.

Read-out in the experiment: CD40, CD40 (gene 958)
As to the kind of experiment: BSK_LPS_CD40: BioMAP Diversity Plus: LPS Assay for CD40 Biomarker Activity (AID 2283076). To be noted: primary human HUVEC with PBMC; actives raise or lower the signal. The protocol:
BSK_LPS is a cell-based, multiplexed-readout assay that uses umbilical vein endothelium and peripheral blood mononuclear cells, a human vascular primary cell co-culture, with measurements taken at 24 hours after chemical dosing in a 96-well plate.BSK_LPS_CD40 is an assay component measured in the BSK_LPS assay. It measures CD40 antibody related to regulation of gene expression using ELISA technology.Data from the assay component BSK_LPS_CD40 was analyzed into 1 assay endpoint. This assay endpoint, BSK_LPS_CD40, was analyzed with bidirectional fitting relative to DMSO as the negative control and baseline of activity. Using a type of binding reporter, gain or loss-of-signal activity can be used to understand changes in the signaling as they relate to the gene CD40. Furthermore, this assay endpoint can be referred to as a primary readout, because this assay has produced multiple assay endpoints where this one serves a signaling function. To generalize the intended target to other relatable targets, this assay endpoint is annotated to the cytokine intended target family, where the subfamily is inflammatory factor.
The levels of cell surface (or secreted, indicated by the prefix "s") biomarker endpoints were measured by ELISA. Overt cytotoxicity to cells in confluent adherent cultures (all systems other than the BT system) was assessed by measuring total protein levels using sulforhodamine B (SRB) staining in parallel cultures at the time of biomarker measurements, indicated as SRB endpoints. For proliferation assays for adherent cell types, individual cell types are cultured at sub-confluence and relative cell numbers quantified by SRB staining at time points optimized for each system (48 h: 3C and CASM3C systems; 72 h: BT and HDF3CGF systems; 96 h: SAg system). SRB was performed by staining cells with 0.1% SRB after fixation with 10% TCA and reading wells at 560 nm.Viability and proliferation of PBMC (T cells) was quantified by Alamar Blue reduction for the SAg and BT systems. For PBMC viability (referred to as PBMC Cytotoxicity within the assay endpoint names), cells were plated (75,000/well in a 96-well plate) and then chemical samples added for 1 h before addition of activators, SEB and TSST-1 (20 ng/mL final concentration each). Cells were incubated for 90 h. Then, Alamar Blue (20 uL/well) (Invitrogen, Cat DAL1100) was added for 6 h, and the plates were read with a fluorescence microplate reader at 546/580 nm (excitation/emission). For PBMC proliferation, cells were plated and activated as above but incubated for only 16 h prior to addition of Alamar Blue. Plates were read after 6 h.
As to `OCc1ccco1`, the outcome was inactive. Usually AC50 stands for the midpoint of the concentration-response curve, whichever way the signal moves. As for `COP(=S)(OC)Oc1ccc(Sc2ccc(OP(=S)(OC)OC)cc2)cc1`, the AC50 is 20 µM (active). `CC(C)c1ccc(CO)cc1`: the outcome was inactive. Same read-out and setting: as for `ClCC(Cl)CCl`, the entry is “inactive”; as for `CC12CC1(C)C(=O)N(c1cc(Cl)cc(Cl)c1)C2=O` (stereo not given), “inactive”.

On to `O=[N+]([O-])c1ccc2c3c(cccc13)CC2`, for which the outcome was inactive.

In the case of `CCOP(=S)(OCC)Oc1ccc(S(C)=O)cc1` (stereo not given), the outcome was inactive. Still for that read-out and setting: as for `COC[C@H](C)N(C(=O)CCl)c1c(C)csc1C`, the entry is “inactive”. On to `C[C@@H]1C[C@@H]([C@H](O)CC2CC(=O)NC(=O)C2)C(=O)[C@@H](C)C1`, for which the AC50 is 3.35 µM (active).

Turning to `CCN1CCC2(CC1)COc1cc3c(cc12)N(C(=O)c1ccc(-c2ccc(-c4nnc(C)o4)cc2C)cc1)CC3`, the half-maximal activity concentration (AC50) was 9.75 µM (active).

Consider `Cc1ccccc1N`, for which the result was inactive. As for `Nc1cccc2ccccc12`, the outcome was inactive. On the same count and under the same terms, as for `O=C(O)CCC(F)(C(F)(F)F)C(F)(F)F`, the entry is “inactive”. Consider `Cn1sc(Cl)cc1=O`, for which the AC50 is 26 µM (active). Consider `O=C(OC1CCCCC1)c1ccccc1C(=O)OC1CCCCC1`, for which the AC50 is 15.5 µM (active). In the case of `ClC1=C(Cl)[C@]2(Cl)[C@H]3[C@H]([C@H]4C=C[C@H]3C4)[C@@]1(Cl)C2(Cl)Cl`, the result was inactive. On the same count and under the same terms, as for `Oc1cccc2cccnc12`, the entry is “inactive”; as for `O=S(=O)(c1ccc(Cl)cc1)c1ccc(Cl)cc1`, “inactive”. The same measure, in the same setting: as for `COC(=O)c1sccc1S(=O)(=O)NC(=O)Nc1nc(C)nc(OC)n1`, the entry is “inactive”; as for `CN(C)N=O`, “inactive”; as for `Oc1ccc(-c2ccccc2)cc1`, “inactive”. Same read-out and setting: as for `CCCCCCCCC(=O)NCc1ccc(O)c(OC)c1`, the entry is “inactive”; as for `CCSC(C)CC1CC(=O)C(C(CC)=NOC/C=C/Cl)=C(O)C1` (stereo not given), “inactive”. Regarding `O=C(O)C(F)(F)C(F)(F)C(F)(F)C(F)(F)C(F)(F)C(F)(F)C(F)(F)C(F)(F)C(F)(F)C(F)(F)F`, the outcome was inactive and the AC50 was 29.5 µM (active). Turning to `CCOP(=S)(OCC)SCCS(=O)(=O)CC`, the outcome was inactive.

`CCC(C)(C)c1ccc(O)c(C(C)(C)CC)c1`: the AC50 was 13.6 µM (active). In the case of `Nc1ncc([N+](=O)[O-])s1`, the outcome was inactive.

Consider `C=C(C)C(=O)[O][Sn]([CH2]CCC)([CH2]CCC)[CH2]CCC`, for which the concentration at half-maximal activity (AC50) is 0.148 µM (active).

For the compound `CCCCC(CC)CO[N+](=O)[O-]` (stereo not given), the outcome was inactive.

As to `C[C@]12CCC(=O)C[C@@H]1CC[C@@H]1[C@@H]2CC[C@]2(C)[C@@H](O)CC[C@@H]12`, the result was inactive.

As for `CC(C)(c1ccccc1)c1ccc(O)c(C(C)(C)c2ccccc2)c1`, the AC50 is 12.3 µM (active). As to `O=C(O)C(Cl)(Cl)Cl`, the result was inactive. On the same count and under the same terms, as for `ClC1(Cl)C2(Cl)C3(Cl)C4(Cl)C(Cl)(Cl)C5(Cl)C3(Cl)C1(Cl)C5(Cl)C24Cl` (stereo not given), the entry is “inactive”.

`BrCCBr`: the outcome was inactive.

For `CC(=O)[O][Hg][c]1ccccc1`, the concentration at half-maximal activity (AC50) is 1.62 µM (active). On to `Oc1c(I)cc(I)cc1I`, for which the AC50 is 14.2 µM (active).

Consider `COc1cc(OC)nc(NC(=O)NS(=O)(=O)c2ncccc2C(=O)N(C)C)n1`, for which the result was inactive. The same measure, in the same setting: as for `COC(=O)Cc1ccccc1`, the entry is “inactive”; as for `O=c1[nH]c(=O)[nH]c(=O)[nH]1`, “inactive”.
